In the supplement of paper PMC9446081 one finds relative growth data, which are given here for 70 compounds.

The whole screen tested about 39,000 compounds, of which about 220 (0.56%) showed activity. Many of the other results were omitted from the sample, so actives are more common in it than they were. A number with no mark means an inactive call.
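Note: Wild-type cells incubated without shaking, value is the mean of two biological replicates.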

In this assay the test system is Escherichia coli K-12 BW25113. The assay is described as follows: relative growth (OD600 normalised to plate interquartile mean) (fraction); higher = less growth inhibition, active = 0.2 or less. Particulars: 50 µM; LB; incubation time: overnight (16-24 h).
For the compound `CCCCCOc1ccc(-c2ccc(-c3ccc(C(=O)N[C@H]4C[C@@H](O)[C@@H](O)NC(=O)[C@@H]5[C@@H](O)[C@@H](C)CN5C(=O)[C@H]([C@@H](C)O)NC(=O)[C@H]([C@H](O)[C@@H](O)c5ccc(O)cc5)NC(=O)[C@@H]5C[C@@H](O)CN5C(=O)[C@H]([C@@H](C)O)NC4=O)cc3)cc2)cc1`, the relative growth is 1.12. Turning to `Cc1noc(C)c1S(=O)(=O)Nc1cccc2c1O[C@@H](CN(C)Cc1ccccc1)[C@@H](C)CN([C@@H](C)CO)C2=O`, the relative growth is 1.01. On to `CC1(C)S[C@@H]2[C@H](NC(=O)[C@H](N)c3ccc(O)cc3)C(=O)N2[C@H]1C(=O)O`, for which the relative growth is 0.516. For the compound `C[C@@H]1CN([C@H](C)CO)C(=O)c2cc(NC(=O)Nc3ccc(F)cc3)ccc2O[C@@H](C)CCCCO[C@H]1CN(C)C(=O)Nc1ccc(C(F)(F)F)cc1`, the relative growth was 1. For the compound `CN(C)c1cc(NC(=O)CNC(C)(C)C)c(O)c2c1C[C@H]1C[C@H]3[C@H](N(C)C)C(=O)[C@@H](C(N)=O)C(=O)[C@@]3(O)C(=O)[C@H]1C2=O`, the relative growth is 1.01. As for `COC(=O)C[C@@H]1CC[C@@H]2[C@@H](COc3ccc(NS(=O)(=O)c4ccccc4Cl)cc3C(=O)N2C)O1`, the relative growth was 1.03.

In the case of `CC[C@H](C)[C@H](N)C1=N[C@H](C(=O)N[C@@H](CC(C)C)C(=O)N[C@H](CCC(=O)O)C(=O)N[C@H](C(=O)N[C@H]2CCCCNC(=O)[C@H](CC(N)=O)NC(=O)[C@@H](CC(=O)O)NC(=O)[C@H](Cc3cnc[nH]3)NC(=O)[C@@H](Cc3ccccc3)NC(=O)[C@H]([C@@H](C)CC)NC(=O)[C@@H](CCCN)NC2=O)[C@@H](C)CC)CS1`, the relative growth was 0.909. The value for `C[C@H]1CCCCO[C@H](CN(C)S(=O)(=O)c2cn(C)cn2)[C@@H](C)CN([C@@H](C)CO)C(=O)c2cc(NS(=O)(=O)c3cn(C)cn3)ccc2O1` was 0.995; that for `C[C@@H]1CN([C@H](C)CO)C(=O)Cc2cc(NC(=O)Nc3ccc(F)cc3)ccc2O[C@@H]1CN(C)Cc1ccc(Cl)c(Cl)c1` was 1.02; that for `CC1c2cccc(O)c2C(=O)C2=C(O)C3(O)C(=O)C(C(N)=O)=C(O)C(N(C)C)C3C(O)C21.Cl` (stereo not given) was 0.0595 (active). `COc1cccnc1N`: the relative growth is 0.99. On to `CCC1OC(=O)C(C)C(=O)C(C)C(OC2OC(C)CC(N(C)C)C2O)C(C)(OC)CC(C)C(=O)C(C)C2N(CCCCn3cnc(-c4cccnc4)c3)C(=O)OC12C` (stereo not given), for which the relative growth was 0.0499 (active). `COc1ccc(S(=O)(=O)N(C)C[C@H]2Oc3c(NC(=O)C4CC4)cccc3C(=O)N([C@H](C)CO)C[C@@H]2C)cc1`: the relative growth is 0.992.

For `Cc1noc(C)c1NC(=O)N(C)C[C@@H]1OCCCC[C@@H](C)Oc2ccc(NC(=O)Cc3ccccc3)cc2C(=O)N([C@@H](C)CO)C[C@H]1C`, the relative growth is 0.958. As to `CO[C@@]12[C@@H]3N[C@@H]3CN1C1=C(C(=O)C(N)=C(C)C1=O)[C@@H]2COC(N)=O`, the relative growth is 0.0651 (active). As to `C[C@H](CO)N1C[C@H](C)[C@@H](CN(C)Cc2ccc3c(c2)OCO3)Oc2c(NC(=O)Nc3cccc4ccccc34)cccc2C1=O`, the relative growth was 1.01. On to `NC1CCN(Cc2ccccc2)CC1`, for which the relative growth was 1.09. Regarding `C[C@H]1CN([C@@H](C)CO)C(=O)CCCn2cc(nn2)CO[C@@H]1CN(C)S(=O)(=O)c1cccc(C#N)c1`, the relative growth is 0.987. The value for `COc1cc2c(cc1OC)CN(CCc1ccc(NC(=O)c3cc(OC)c(OC)cc3NC(=O)c3cnc4ccccc4c3)cc1)CC2` was 0.965; that for `C[C@@H]1CN([C@@H](C)CO)C(=O)c2cccc(NC(=O)c3ccc(-c4nccs4)cc3)c2O[C@H]1CN(C)C(=O)Nc1cccc2ccccc12` was 0.886; that for `CCCCCCCCCCCCCCCC(=O)OC[C@@H](NC(=O)C(Cl)Cl)[C@H](O)c1ccc([N+](=O)[O-])cc1` was 1.03. On to `CCn1cc(C(=O)O)c(=O)c2ccc(C)nc21`, for which the relative growth was 1.02. As to `C[C@@H]1CN([C@@H](C)CO)C(=O)Cc2cc(NC(=O)Cn3cnnn3)ccc2O[C@H]1CN(C)C(=O)Nc1ccc(C(F)(F)F)cc1`, the relative growth is 0.993. With `Cc1ccc(S(=O)(=O)N[C@H]2CC[C@H](CCNC(=O)CN3CCOCC3)O[C@@H]2CO)cc1`, the relative growth is 1. For the compound `CCCc1nc2c(=O)n(C)c(=O)[nH]c2n1C`, the relative growth was 0.999. With `NCC1OC(OC2C(N)CC(N)C(OC3OC(CO)C(O)C(N)C3O)C2O)C(N)C(O)C1O.O=S(=O)(O)O` (stereo not given), the relative growth was 0.0483 (active). For `CC[C@H]1OC(=O)[C@H](C)[C@@H](O[C@H]2C[C@@](C)(OC)[C@@H](O)[C@H](C)O2)[C@H](C)[C@@H](O[C@@H]2O[C@H](C)C[C@H](N(C)C)[C@H]2O)[C@](C)(O)C[C@@H](C)[C@@H]2N[C@@H](COCCOC)O[C@H]([C@H]2C)[C@]1(C)O`, the relative growth is 0.469. On to `C[C@@H]1CCCCO[C@@H](CN(C)C(=O)Nc2ccc(C(F)(F)F)cc2)[C@H](C)CN([C@H](C)CO)C(=O)c2cc(NS(=O)(=O)c3cccs3)ccc2O1`, for which the relative growth was 1.03. `Cc1ccc(S(=O)(=O)Nc2ccc3c(c2)C(=O)N([C@@H](C)CO)C[C@H](C)[C@@H](CN(C)S(=O)(=O)c2cn(C)cn2)O3)cc1`: the relative growth was 0.932. On to `Cc1noc(C)c1NC(=O)N(C)C[C@H]1OCCCC[C@@H](C)Oc2ccc(NS(=O)(=O)c3ccccc3)cc2C(=O)N([C@@H](C)CO)C[C@H]1C`, for which the relative growth is 1.01. Turning to `O=C(C[C@H]1C[C@@H]2c3cc(NS(=O)(=O)c4ccc(F)cc4)ccc3O[C@@H]2[C@@H](CO)O1)NCc1ccccn1`, the relative growth is 1.01. In the case of `O=C(C[C@H]1C[C@H]2c3cc(NS(=O)(=O)c4ccc(F)cc4)ccc3O[C@H]2[C@H](CO)O1)NC1CCCC1`, the relative growth was 0.974.

`C[C@H](CO)N1C[C@H](C)[C@@H](CN(C)C(=O)NC2CCCCC2)Oc2c(NC(=O)Nc3cccc4ccccc34)cccc2C1=O`: the relative growth was 0.995. The value for `C[C@H]1CN([C@@H](C)CO)S(=O)(=O)c2ccc(C3=CCCCC3)cc2O[C@H]1CN(C)Cc1cncnc1` was 1.02. On to `COc1ccc(CNC(=O)C[C@@H]2CC[C@H]3[C@@H](COc4ccc(NC(=O)C5CC5)cc4C(=O)N3C)O2)cc1`, for which the relative growth was 1.03.

Regarding `O=C(C[C@H]1CC[C@@H](NC(=O)c2cccnc2)[C@H](CO)O1)NCCN1CCCCC1`, the relative growth was 1. The value for `NCC1OC(OC2C(CO)OC(OC3C(O)C(N)CC(N)C3OC3OC(CN)C(O)C(O)C3N)C2O)C(N)C(O)C1O.O=S(=O)(O)O.O=S(=O)(O)O.O=S(=O)(O)O` (stereo not given) was 1.2; that for `COc1ccc(NC(=O)N(C)C[C@@H]2Oc3c(NC(=O)CCCCCC(=O)Nc4ccccc4N)cccc3C(=O)N([C@H](C)CO)C[C@H]2C)cc1` was 1.01; that for `CC(C)CC#Cc1cnc2c(c1)C(=O)N([C@@H](C)CO)C[C@@H](C)[C@H](CN(C)C(=O)CCN1CCCCC1)O2` was 0.987. For `Cc1noc(C)c1S(=O)(=O)N(C)C[C@@H]1Oc2ccc(NS(C)(=O)=O)cc2CC(=O)N([C@@H](C)CO)C[C@H]1C`, the relative growth was 1.01.

As for `Cc1c(N)nc([C@H](CC(N)=O)NC[C@H](N)C(N)=O)nc1C(=O)N[C@H](C(=O)N[C@H](C)[C@@H](O)[C@H](C)C(=O)N[C@H](C(=O)NCCc1nc(-c2nc(C(=O)NCCCNCCCCN)cs2)cs1)[C@@H](C)O)[C@@H](O[C@@H]1O[C@@H](CO)[C@@H](O)[C@H](O)[C@@H]1O[C@@H]1O[C@H](CO)[C@@H](O)[C@H](OC(N)=O)[C@@H]1O)c1c[nH]cn1`, the relative growth is 0.0715 (active).

On to `Cc1nc(CN)c(C)o1`, for which the relative growth was 0.995.

As for `CON=C(C(=O)NC1C(=O)N2C(C(=O)OC(C)OC(C)=O)=C(COC(N)=O)CSC12)c1ccco1` (stereo not given), the relative growth is 0.881. Regarding `COC1C=COC2(C)Oc3c(C)c(O)c4c(O)c(c5c(nc6cc(C)ccn65)c4c3C2=O)NC(=O)C(C)=CC=CC(C)C(O)C(C)C(O)C(C)C(OC(C)=O)C1C` (stereo not given), the relative growth was 0.0499 (active). Regarding `CO/N=C(\C(=O)N[C@@H]1C(=O)N2C(C(=O)O)=C(CSc3nnnn3C)CS[C@H]12)c1csc(N)n1`, the relative growth was 0.0456 (active). As for `CC(Cc1cccc(C(F)(F)F)c1)NCCOC(=O)c1ccccc1.Cl` (stereo not given), the relative growth was 0.815.

As for `CC(=O)N[C@H]1CC[C@@H](CCNC(=O)C2CC2)O[C@H]1CO`, the relative growth was 0.943.

Take `O=C(O)c1cn(C2CC2)c2cc(N3CCC(O)(COc4ccc(N5C[C@H](CO)OC5=O)cc4F)CC3)c(F)cc2c1=O`: the relative growth was 0.111 (active). The value for `CCN1CCN(CC(=O)Nc2ccc(-c3cccc4c(=O)cc(N5CCOCC5)oc34)c3sc4ccccc4c23)CC1` was 0.981. Turning to `Nc1c2c(=O)[nH]c(=O)cc-2[nH]n1-c1ccccc1`, the relative growth was 0.972. As to `CN[C@H]1CN(c2ccc3c(=O)c(C(=O)O)cn(-c4nccs4)c3n2)C[C@@H]1OC`, the relative growth was 0.0372 (active).

In the case of `Cc1noc(C)c1NC(=O)N(C)C[C@@H]1Oc2c(NC(=O)c3ccncc3)cccc2C(=O)N([C@H](C)CO)C[C@@H]1C`, the relative growth was 1.

In the case of `Cc1noc(C)c1NC(=O)N(C)C[C@H]1Oc2ccc(NC(=O)Nc3ccc(C(F)(F)F)cc3)cc2CC(=O)N([C@H](C)CO)C[C@H]1C`, the relative growth is 0.935. The value for `CCCNC(=O)N1CC[C@]2(CC1)CN([C@@H](CO)c1[nH]c3cc(ccc3c12)OC)C(=O)CN1CCOCC1` was 0.998. As for `C[C@H]1CN([C@@H](C)CO)C(=O)c2cc(NC(=O)Cn3cnnn3)ccc2O[C@@H]1CN(C)Cc1ccncc1`, the relative growth is 1.02. As for `C[C@H](CO)N1C[C@H](C)[C@H](CN(C)C(=O)Nc2ccccc2)Oc2c(NC(=O)CCCCCC(=O)Nc3ccccc3N)cccc2C1=O`, the relative growth is 0.992. On to `C[C@@H]1CN([C@@H](C)CO)S(=O)(=O)c2ccc(C#CC3CC3)cc2O[C@@H]1CN(C)C(=O)C1CCCCC1`, for which the relative growth is 1.01.

As to `CCCC[P+](CCCC)(CCCC)Cc1ccc(NC(=O)[C@@H](Cc2ccc3ccccc3c2)N=C(NC2CCCCC2)NC2CCCCC2)cc1`, the relative growth was 0.0386 (active). As for `CC(C)NC(=O)Nc1ccc2c(c1)C(=O)N([C@H](C)CO)C[C@@H](C)[C@H](CN(C)Cc1ccc(C(F)(F)F)cc1)OCCCC[C@@H](C)O2`, the relative growth is 1.02. Consider `C[C@@H]1CN([C@@H](C)CO)C(=O)c2cc(NS(=O)(=O)c3cn(C)cn3)ccc2O[C@H]1CN(C)S(C)(=O)=O`, for which the relative growth is 1.02. Consider `COc1ccc2c3c([nH]c2c1)[C@H](CO)N(C[C@]13CN(C1)C(=O)Cc1cccnc1)S(=O)(=O)c1ccc(cc1)C`, for which the relative growth is 0.987. Regarding `C[C@H]1CN([C@@H](C)CO)C(=O)c2cc(C#CC3(O)CCCC3)cnc2O[C@H]1CN(C)C(=O)CN(C)C`, the relative growth is 0.988.

Consider `C[C@@H]1CN([C@H](C)CO)C(=O)Cc2cc(NC(=O)Cc3cn(C)c4ccccc34)ccc2O[C@H]1CN(C)CC1CCCCC1`, for which the relative growth was 1.02. As to `COC1C=COC2(C)Oc3c(C)c(O)c4c(O)c(c(C=NN5CCN(C6CCCC6)CC5)c(O)c4c3C2=O)NC(=O)C(C)=CC=CC(C)C(O)C(C)C(O)C(C)C(OC(C)=O)C1C` (stereo not given), the relative growth was 0.0719 (active).

In the case of `CN1CCN(c2c(F)cc3c(=O)c(C(=O)O)cn4c3c2OCN4C)CC1`, the relative growth was 0.0475 (active). Regarding `C[C@H]1CN([C@@H](C)CO)C(=O)Cc2cc(NC(=O)CCCCCC(=O)Nc3ccccc3N)ccc2O[C@H]1CN(C)C(=O)Nc1ccc(C(F)(F)F)cc1`, the relative growth was 0.958.

In the case of `Cl.NC1CCN(c2c(F)cc3c(=O)c(C(=O)O)cn(C4CC4)c3c2Cl)C1` (stereo not given), the relative growth was 0.0438 (active). As for `Cc1nnc(SCC2=C(C(=O)O)N3C(=O)[C@@H](N)[C@H]3SC2)s1`, the relative growth is 1. Turning to `COc1ccc(C#Cc2ccc3c(c2)O[C@@H](CN(C)C(C)=O)[C@@H](C)CN([C@@H](C)CO)S3(=O)=O)cc1`, the relative growth is 1.03.

As for `CN(C)C(=O)[C@H]1C[C@@H]2CCN(S(C)(=O)=O)C[C@H]2O1`, the relative growth was 0.988.
